Source: PubChem BioAssay AID686979 (National Center for Advancing Translational Sciences (NCATS), 2013)
Hit rate of the full screen: of about 420,000 compounds, about 50,000 (12%) were called active. Roughly 26% stayed inconclusive and do not appear here. Many of the other results were omitted from the sample, so actives are more common in it than they were. A number with no mark means an inactive call. Calls follow the shape of the dose curve; as a rule, active = well fitted inhibition curve with a large enough effect; inconclusive = small, poorly fitted or top-dose-only effect; inactive = flat fitted curve, though single readings scatter.

test: qHTS for Inhibitors of human tyrosyl-DNA phosphodiesterase 1 (TDP1): qHTS in cells in presence of CPT; conditions: chicken DT40 Tdp1-/-;hTDP1 cells + 20 nM CPT, ATP luminescence, 48 h; series mostly up to 46.2 µM; activity change, negative = growth inhibition: at the top concentration; also: nearly all actives have a fitted effect of over 55% in size
How it was run: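 Cell growth measured by CellTiter-Glo luminescence after a minimum 48 h, 37 C compound exposure with 20 nM CPT in Tdp1-knockout DT40 cells stably expressing hTDP1, seeded 400/well; qHTS titration format.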
% is scaled to controls: 0 for no effect and ±100 for the full control effect; potency is read from the fitted curve at half-maximal effect.

| Structure (SMILES) | Potency | activity change, negative = growth inhibition |
| --- | --- | --- |
| O=[N+]([O-])c1ccccc1Nc1ccc(O)cc1 | – | -34.1% |
| CC1C(C)N(C(=O)CCl)c2ccccc2N1C(=O)CCl (stereo not drawn) | 0.58 µM (active) | – |
| NC(=O)c1ccc(Nc2ccc3nonc3c2[N+](=O)[O-])cc1 | – | 0.436% |
| CCCOCC(O)CC(CC)C(=O)NNC(=S)Nc1ccccc1 (stereo not drawn) | – | 0.982% |
| CCCCN(C(=O)c1ccc(C)o1)c1c(N)n(CCCC)c(=O)[nH]c1=O | – | 7.98% |
| Cc1c(NC(=O)Nc2ccc(F)c(Cl)c2)c(=O)n(-c2ccccc2)n1C | – | -2.31% |
| COc1ccccc1OCC(=O)O/N=C(\N)c1ccccn1 | – | -15.9% |
| CCOc1ccc(NC(=O)[C@H](C)NC(=O)C2CC(=O)N(c3ccc(OC)cc3)C2)cc1 (stereo partly drawn) | – | 4.17% |
| COc1ccc(C2=CC(c3cccc(OC)c3)n3nnnc3N2)cc1 (stereo not drawn) | – | 0.872% |
| COc1cc(NS(=O)(=O)c2ccc(N/C=C(\C=O)c3nc4cc(Cl)ccc4o3)cc2)nc(OC)n1 | – | -24.7% |
| CCN(CC)CCNC(=O)c1ccc(NC(=O)c2cc(-c3ccncc3)nc3ccccc23)cc1 | 14.6 µM (active) | – |
| O=C1c2ccccc2C(c2nc3ccccc3[nH]2)N1c1ccccc1 (stereo not drawn) | – | 24.2% |
| O=C(OCCOCn1cc(Br)c(=O)[nH]c1=O)c1ccccc1 | – | -4.36% |
| COc1ccc(OC)c(NC(=O)c2cc(-c3cc(F)ccc3OCC3CCCO3)n[nH]2)c1 (stereo not drawn) | 8.2 µM (active) | – |
| CCN(c1ncnc2c1cnn2-c1ccc(C)cc1)C1CCCCC1 | – | -0.498% |
| Cn1c(=O)[nH]c(=O)c2c1[nH]c(=S)n2Cc1ccccc1 | – | -2.11% |
| O=C(Cc1ccc(S(=O)(=O)N2CCOCC2)s1)N1CCN(c2ccc(C(F)(F)F)cc2[N+](=O)[O-])CC1 | 14.6 µM (active) | – |
| COc1cc(C(=O)OCC(=O)NC23CC4CC(CC(C4)C2)C3)cc(OC)c1OC | 29.1 µM (active) | – |
| CCc1nn(-c2cc(Oc3cccc4ccccc34)nc(-c3ccccc3)n2)c(N)c1C#N | 10.3 µM (active) | – |
| Cc1ccc(C(C)NC(=O)Cn2nc(C)c([N+](=O)[O-])c2C)cc1 (stereo not drawn) | – | -9.96% |
| CCN1CCc2nc(NC(=O)c3cc(F)c(F)cc3Cl)sc2C1 | – | 3.07% |
| CCOC(=O)c1ccc(NC(=O)Cn2nnc(-c3ccc(C)cc3)n2)cc1 | – | -29% |
| COc1cc(C(=O)NC2CCN(C)CC2)ccc1Nc1ncc2c(n1)N(C1CCC(O)CC1)CCC(=O)N2C (stereo not drawn) | 16.4 µM (active) | – |

| Structure (SMILES) | Potency | activity change, negative = growth inhibition |
| --- | --- | --- |
| COCCCN1C(=O)C(CC(=O)NCc2cccs2)CC(C(=O)N2CCOCC2)=C1C (stereo not drawn) | – | -3.22% |
| O=C(OCC(=O)N1CCCC1)c1ccc(Cl)nc1 | – | -5.05% |
| CSc1ncnc2sc(C)c(C)c12 | – | -14.5% |
| CCN(C(=O)COC(=O)c1c(C)nn(-c2ccccc2)c1Cl)c1c(N)n(Cc2ccccc2)c(=O)[nH]c1=O | – | 7.19% |
| O=C(CSCc1ccccc1)Nc1ccccc1 | – | 20.1% |
| CCOC(=O)N(Cc1ccccc1)C1CC1 | – | 0.287% |
| CCOc1ccccc1N(CC(=O)Nc1ccccc1C(=O)OC)S(C)(=O)=O | – | -2.34% |
| CCN1CCN(c2ccc(S(=O)(=O)N3CCCCC3)cc2NC(=O)c2cccc(NC(C)=O)c2)CC1 | – | -7.38% |
| C[C@@H](NC(=O)c1nc[nH]c1C(=O)N1CCN(C(=O)OC(C)(C)C)CC1)c1ccccc1 | – | -20.9% |
| O=C(CN1CCCCC1)NC(=O)Nc1ccccc1F | – | -11.1% |
| CN(C)/C=C(/C(=O)c1ccccc1Cl)S(C)(=O)=O | – | -0.266% |
| COC(=O)c1ccc2ccccc2c1OC1OC(CO)C(O)C(O)C1NC(C)=O (stereo not drawn) | – | -14.5% |
| CC1Cc2[nH][nH]c(=O)c2C(C2CCCC2)O1 (stereo not drawn) | inactive | – |
| CCOc1cc(NC(=O)c2ccccc2C(=O)O)c(OCC)cc1NC(=O)c1ccccc1F | – | -11.2% |
| COCCn1c(-c2ccc(OC)c(OC)c2)nc2ccccc21 | – | -3.14% |
| O=S(=O)(Nc1ccc2ccccc2c1)N1CCCCC1 | – | -17% |
| COC(=O)c1ccc(NC(=O)c2cccc3c2C(=O)N(C2CCCCC2)C3)cc1 | – | -1.27% |
| CN(CCc1ccccn1)C(=O)c1ccc(OC2CCN(Cc3ccccn3)CC2)cc1 | – | -2.64% |
| O=C(NNc1nc(N2CCCC2)nc(N2CCCC2)n1)c1ccccc1 | – | 0.8% |
| Cc1cccc(/C=N/NC(=O)CNc2cccc3ccccc23)n1 | 18.4 µM (active) | – |
| C/C=C(\C)C(=O)O[C@H]1CC(C)=C2C(=O)C=C(C)C2[C@@H]2OC(=O)[C@@](C)(OC(=O)C=C(C)C)C21 (stereo partly drawn) | – | -19.3% [at 9.04 µM] |
| Cc1cc(C(=O)NCC2Cc3cccc(-c4cncnc4)c3O2)c(C)o1 (stereo not drawn) | – | 6.48% [at 9.04 µM] |
| Cc1ccc2c(C)c(C(=O)N(C)Cc3ccncn3)oc2c1C | – | -21.4% |

| Structure (SMILES) | Potency | activity change, negative = growth inhibition |
| --- | --- | --- |
| O=S(=O)(NCc1ccccc1)c1ccc(S(=O)(=O)N2CCCC2)cc1 | – | -21.9% |
| O=Cc1c(Nc2ccccc2Cl)nc2ccccn2c1=O | – | 9.71% |
| COc1ccc(C(=O)NC2CCCc3c2cnn3-c2cccc(C)c2C)c(OC)n1 (stereo not drawn) | 10.3 µM (active) | – |
| COC(=O)COc1ccc2oc(=O)cc(C)c2c1 | – | 11.2% |
| O=C(CCCN=C1NS(=O)(=O)c2ccccc21)OCC(=O)c1ccc(F)c(F)c1 | – | 27.8% |
| Cc1ccc2c(N)c(C(=O)c3ccccc3)sc2n1 | – | -24.8% |
| O=C(NC1CCCC1)c1ccc(Br)s1 | – | -20.1% |
| CCn1cc(S(=O)(=O)c2cccc(C)c2)c(=O)c2cc(F)c(N3CCN(C)CC3)cc21 | – | -15.2% |
| COc1ccccc1C(=O)NC(=S)Nc1ccccc1N1CCCCC1 | – | -23.6% |
| O=C(O)CCCN1C(=O)C2C3c4ccccc4C(c4ccccc43)[C@@H]2C1=O (stereo partly drawn) | – | 36.8% |
| CC(=O)N1CCCc2cc(S(=O)(=O)N3CCC(C(=O)NC4CCCCC4)CC3)ccc21 | – | 6.44% |
| COc1cccc(N2CCN(S(=O)(=O)c3ccc4c(c3)CCCN4C(C)=O)CC2)c1 | – | -26.4% |
| CCOC(=O)c1cnc(Nc2nc3ccccc3o2)nc1CSC(=S)N1CCCCC1 | 0.146 µM (active) | – |
| O=C1CCN(Cc2ccc([N+](=O)[O-])cc2)CCN1[C@H](CO)Cc1ccccc1 | – | -9.24% |
| COc1cccc(NC(=O)CSc2cc(=O)n(C)c3ccc(Cl)cc23)c1 | 23.1 µM (active) | – |
| C[C@H](NC(=O)c1ccccc1)C(=O)OCC(=O)c1c[nH]c2ccccc12 | – | -21.6% |
| CC(=O)c1cccc(NC(=O)c2ccncc2)c1 | – | -9.21% |
| O=C(Nc1ccccc1C(=O)Nc1ccncc1)c1ccc([N+](=O)[O-])cc1 | – | -1.72% |
| O=C(N[C@@H]1C/C=C\C[C@@H](CC(=O)N(CCO)Cc2ccccc2)C(=O)N[C@H](Cc2ccccc2)COC1=O)OCC1c2ccccc2-c2ccccc21 | 8.2 µM (active) | – |
| Cc1ccc(C)c(NC(=O)c2ccc3nccnc3c2)c1 | – | 2.67% |
| COc1ccccc1-c1nc(NCc2cccs2)c2ccccc2n1 | 16.4 µM (active) | – |
| CO[C@H]1O[C@@H]2O[C@@]3(C)CC[C@@H]4[C@@H](C)CC[C@@H]([C@H]1C)[C@@]24OO3 | 0.631 µM (active) | – |
